The text below walks through data of PubChem BioAssay AID2314 (National Center for Advancing Translational Sciences (NCATS), 2010).

Where “and” joins values, the source holds several entries; their conditions need not be identical. Identical values can stand only once. About 37,000 (12%) of roughly 300,000 compounds were called active. Cut-off read from the data, not from the text of the source: active = max response mostly above about 13% (no sharp cut-off); inactive = mostly below about 14%. Shown is part of a subset that was picked to be rich in actives.

The nature of the assay: Cycloheximide Counterscreen for Small Molecule Inhibitors of Shiga Toxin. Note: read at 38.3 µM for the half of the compounds with a filed dose; 0% is about no effect. The settings on record: cell reporter, cycloheximide protein synthesis inhibition counterscreen; active compounds read high.
Regarding `CCOc1ccc(N/C(N)=N/c2nc(C)c(C)c(=O)[nH]2)cc1`, the max response is 0.863% (inactive).
Take `Cn1nccc1C(=O)NC1CCCc2c1cnn2-c1ccc(F)cc1F` (stereo unspecified): the max response was -0.526% (inactive).
Consider `O=C(O)c1ccccc1C(=O)NC1=NN(c2ccccc2)CC1`, for which the max response was -1.86% (inactive).
In the case of `Brc1ccc(-c2noc(-c3ccccc3)n2)o1` it was 60.7% (active); in that of `Cc1ccc2c(=O)cc(C(=O)NCCc3ccc(S(N)(=O)=O)cc3)oc2c1C`, -2.03% (inactive).
Regarding `O=C(CSc1nc(-c2ccccc2)cs1)Nc1cccc([N+](=O)[O-])c1`, the max response is 39.4% (active).
The result for `O=C(CCN1CCCCC1)N=Nc1c(O)[nH]c2ccccc12` reads 2.5% (inactive); that for `O=C(Cn1nc(C(=O)O)c2ccccc2c1=O)Nc1ccc(F)cc1`, 5.62% (inactive).
Turning to `CCOC(=O)C1Sc2[nH]c(=O)sc2C(c2ccc(Cl)cc2)C1C(=O)OCC` (stereo unspecified), the max response is -1.02% (inactive).
The result for `CC(=O)Nc1ccc(C(=O)/C=C/c2ccc[nH]2)cc1` reads 49.8% (active).
In the case of `COC(=O)c1ccc(NC(=O)C(C)N2C(=O)c3ccccc3C2=O)cc1` (stereo unspecified) it was -1.97% (inactive).
In the case of `O=C(Nc1ccc(-n2ccnc2P(=O)(O)c2ccccc2)cc1)c1ccccc1Br` it was 2.05% (inactive); in that of `O=C(c1ccc(F)cc1)N1CCC(n2nnc3ccccc32)CC1`, 50% (active).
In the case of `CC1=C/C(=N\OS(=O)(=O)c2ccccc2)C=CC1=O`, the max response is 35% (active).
The result for `CN(C)c1ccc(-c2nnc(-c3cccnc3)o2)cc1` reads 56.2% (active).
The result for `CCOC(=O)C1(CCOc2ccccc2)CCN(Cc2ccc(C#CCCO)cc2)CC1` reads -3.24% (inactive); that for `CCOC(=O)c1c(NC(C)=O)sc2c(O)c(Br)ccc12`, -7.21% (inactive).
The result for `Cc1cccc(NC(=S)NC23CN4CN(CN(C4)C2)C3)c1` reads 0.709% (inactive); that for `Cc1ccc2c(C)c(C(=O)N(C)Cc3ccncn3)oc2c1C`, -3.14% (inactive).
With `CC(=O)N1CCC(C(=O)Nc2nc(-c3ccccc3)ns2)CC1`, the max response is 0.624% (inactive).
The result for `Oc1ccc(/C=N/Nc2nc(-c3ccccc3F)nc3ccccc23)c(O)c1` reads 15.1% (active); that for `O=C(/C=C/c1ccccc1[N+](=O)[O-])OC1CCCCC1=O` (stereo unspecified), -0.626% (inactive).
In the case of `CCOC(=O)c1c(NC(=O)C(C)Sc2c[nH]c3ccccc23)sc2c1CCC2` (stereo unspecified) it was -0.942% (inactive).
In the case of `O=[N+]([O-])c1ccccc1S(=O)(=O)Nc1cccc2cccnc12` it was 10.3% (inactive) and 10.1% (inactive) and -3.71% (inactive); in that of `C[n+]1ccc(C(=O)NCc2ccccc2)cc1`, -2.14% (inactive).
`CN1C(=O)c2ccc(C(=O)Nc3ccc(Br)cn3)cc2C1=O`: the max response is 1.67% (inactive).
Regarding `Cc1nonc1NC(=O)c1ccccc1Br`, the max response was 6.09% (inactive).
As for `CCCC(O)(CCC)C(=O)NN(C(=O)CCl)c1cccc(C)c1`, the max response is 4.6% (inactive).
The result for `CN(C)c1ccnc2sc(C(=O)c3ccccc3)c(N)c12` reads 57.9% (active); that for `CCCCN(CCCC)CCCNC(=O)CN1C(=O)COc2ccc(S(=O)(=O)N3CCC(C)CC3)cc21`, -3.42% (inactive); that for `Cc1ccc(SCc2c(C(=O)N/N=C/c3cccnc3)nnn2-c2nonc2N)cc1`, 2.02% (inactive).
The result for `CN1CCN(C(=O)/C(=C\c2ccc3c(c2)OCO3)NC(=O)c2cccs2)CC1` reads -1.19% (inactive); that for `C[C@H](NC(=O)c1nc[nH]c1C(=O)NCC(=O)OC(C)(C)C)C(=O)OCc1ccccc1`, -0.808% (inactive); that for `CCOC(=O)C1(Cc2ccccc2C)CCCN(C(=O)CN2C(=O)CSC2=O)C1` (stereo unspecified), 42.6% (active).
In the case of `CCC(=O)NC(Nc1nc2ccc(C)cc2s1)(C(=O)OC)C(F)(F)F` (stereo unspecified), the max response was 1.01% (inactive).
The result for `COc1ccc(-c2cn3ccc(C)cc3n2)cc1` reads -1.85% (inactive); that for `S=C(Nc1cccc(Cl)c1)Nc1ccc2cn[nH]c2c1`, 24.8% (active).
In the case of `CCOCCCNC(=O)c1ccc(CS(=O)(=O)c2cccc(C(F)(F)F)c2)o1` it was -3% (inactive).
The result for `CC(C)(C)c1nnc(NC(=O)C2c3ccccc3Oc3ccccc32)s1` reads -2.51% (inactive).
Take `CCC(C)Sc1nnc(-c2c[nH]c3ccccc23)n1CCOC` (stereo unspecified): the max response is -2.17% (inactive).
For the compound `CC(C)c1ccccc1OCC(O)CN(CC(O)COc1cccc2ccccc12)C(C)C` (stereo unspecified), the max response was -5.17% (inactive).
The result for `CCc1nnc(NC(=O)/C=C/c2ccc(C)o2)s1` reads 21.2% (active); that for `Cc1c(CCC(=O)O)c(=O)oc2cc3occ(-c4ccccc4)c3cc12`, -1.34% (inactive); that for `Cc1nnc2n1N=C(c1ccccc1)CS2`, -4.21% (inactive).
The result for `C=CCN(c1ccc(Cl)cc1)S(=O)(=O)c1cccc(C(=O)OCC(=O)N(C)C)c1` reads -6.49% (inactive).
For `CC(=O)N/C(=C/c1ccc(OC(F)F)cc1)C(=O)O`, the max response is 1.24% (inactive).
In the case of `O=S(=O)(Cc1nnnn1-c1ccccc1)c1ccccc1` it was -0.262% (inactive); in that of `COc1ccc(CCNS(=O)(=O)c2cccc([N+](=O)[O-])c2)cc1`, 4.94% (inactive); in that of `COc1ccc(Nc2ccc([N+](=O)[O-])cn2)cn1`, -2.61% (inactive).
For `COc1ccc(S(=O)(=O)NCCc2c[nH]c3ccccc23)cc1OC`, the max response is 2.61% (inactive).
The result for `O=C(NC1CCCCC1)C1CCC(CNS(=O)(=O)c2ccccc2)CC1` (stereo unspecified) reads -1.26% (inactive); that for `Clc1ccc(C2=CSC3=Nc4cccc5cccc(c45)N23)cc1`, 11.3% (active); that for `Cc1ccc(-c2cn3cc(C)ccc3n2)cc1`, -15.5% (inactive).
In the case of `CCN(CC)C(=O)CCC(=O)Nc1ccc(C(=O)OC)cc1` it was 0.562% (inactive); in that of `CCN(CC)Cc1cc(C(C)=O)ccc1O`, -3.77% (inactive).
The result for `COc1ccc(NC(=O)C2CCC(CNS(=O)(=O)c3csc(C(N)=O)c3)CC2)cc1OC` (stereo unspecified) reads -7.21% (inactive); that for `CC(=O)NC(CC(=O)Nc1cccc(S(=O)(=O)N2CCCC2)c1)c1ccccc1` (stereo unspecified), -2.18% (inactive).
For the compound `Cc1ccc(-c2csc(NNC(=O)c3ccccc3)n2)cc1`, the max response is -2.93% (inactive).
In the case of `COc1ccc(/C=C(\NC(=O)c2ccc(OC)c(OC)c2)C(=O)NCCc2c[nH]c3ccccc23)cc1` it was -2.44% (inactive); in that of `O=C(N/N=C/c1ccc(Cl)cc1)c1nc2ccc([N+](=O)[O-])cc2c(=O)[nH]1`, -1.53% (inactive).
Take `O=C(CN1CCN(c2ccc(Cl)cc2)CC1)c1ccccc1`: the max response was 5.7% (inactive).
